Measles CPE – protection of cells from measles virus | AID 841 | 1.5% of 140,000 active | protection (pct of control), % at 4 µM | Measles virus-infected cells, CPE protection, absorbance; in the data active = protection mostly above about 24%, no sharp cut-off; inactive = mostly below about 26%
CYP2C19 activ – increases human CYP2C19 enzyme activity; P33261; recombinant CYP2C19, luciferin-H EGE luminescence; active compounds read high; 0 = fully inhibited enzyme, 1 = untreated enzyme; activation factor at 5 µM; 96,000 tested, under 10 active; AID 1025;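 active = activation factor of at least 2 at 5 µM in the primary screen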;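 note: 0 = wells with 2.5 mM tranylcypromine and 1 = vehicle-only wells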
Target sequence (P33261 whole entry, looked up): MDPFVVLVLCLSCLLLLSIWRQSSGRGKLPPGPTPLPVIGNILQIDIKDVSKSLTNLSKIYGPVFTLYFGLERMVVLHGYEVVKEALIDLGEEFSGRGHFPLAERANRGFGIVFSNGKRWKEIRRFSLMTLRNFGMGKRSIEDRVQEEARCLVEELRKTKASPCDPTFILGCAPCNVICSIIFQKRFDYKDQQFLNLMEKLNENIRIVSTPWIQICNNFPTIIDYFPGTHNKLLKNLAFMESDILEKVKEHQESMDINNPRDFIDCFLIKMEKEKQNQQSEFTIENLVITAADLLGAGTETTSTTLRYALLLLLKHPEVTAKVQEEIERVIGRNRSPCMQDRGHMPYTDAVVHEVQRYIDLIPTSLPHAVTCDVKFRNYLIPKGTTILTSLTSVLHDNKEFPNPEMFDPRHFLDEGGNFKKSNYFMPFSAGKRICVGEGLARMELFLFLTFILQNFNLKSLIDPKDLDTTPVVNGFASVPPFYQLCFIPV
CYP2C19 inhib – blocks human cytochrome P450 2C19; CYP2C19 Supersomes, luciferin-H EGE luminescence, 30 min; 21% of 96,000 active; inhibition, % at 5 µM; AID 778;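 active = CYP2C19 inhibition above a set limit at 5 µM in the primary screen, cut at about 50% in these data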;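 note: plate controls were negative control wells for no effect and 2.5 mM tranylcypromine positive control for full effect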
CYP2C9 inh – blocks human cytochrome P450 2C9; 20% of 96,000 active; inhibition, % at 5 µM; CYP2C9 Supersomes, luciferin-H conversion, luminescence; P11712;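 active = blocking of liver enzyme CYP2C9 beyond about 50% at 5 µM, limit read from the data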
CYP2C9 act – CYP2C9 (human) activation; AID 1024; recombinant CYP2C9, luciferin-H conversion, luminescence; active compounds read high; factor 1 = untreated enzyme, 0 = blocked; 1.4% of 96,000 active; activation factor at 5 µM;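 active = activation factor of 2 or more for CYP2C9 at a 5 µM dose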;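 note: 0 = sulfaphenazole-blocked wells and 1 = vehicle-only wells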
Active calls of the source: *; · = not tested or not shown. Shown are actives, neighbours in structure and some others; about 22% of the full set was active somewhere.

SMILES | Measles CPE | CYP2C19 activ | CYP2C19 inhib | CYP2C9 inh | CYP2C9 act
COc1ccc(S(=O)(=O)Nc2ccccc2C)cc1 | 3.7 | 0 | 99.5* | 51.0* | 0.5
CCn1c(CSCc2ccc(F)cc2)nnc1SCC(=O)N1CCN(c2ccccc2)CC1 | 5.4 | 0.2 | 80.3* | 58.1* | 0.4
O=C(COc1ccc(Cl)cc1)Nc1ccc(C(=O)NCc2cccnc2)cc1 | 27.0 | 0.8 | 17.5 | 23.4 | 0.8
CCOC(=O)C1CCCN(C(=O)c2ccc(OCC)cc2)C1 (centres undefined) | 7.1 | 0.6 | 37.8 | 6.2 | 0.9
O=C(CC(c1ccco1)C1CCCCC1=O)c1ccccc1 (centres undefined) | 15.4 | 0.4 | 61.5* | 74.3* | 0.3
O=C(O)c1cc(C2CC2)nn1-c1ccccc1 | 0.8 | 1.1 | -5.5 | -13.1 | 1.1
Cc1ccc2nc(-c3cccc(NC(=O)c4ccc5c(c4)OCCO5)c3)oc2c1 | 8.2 | 0.4 | 64.3* | 86.7* | 0.1
Nc1cc(N)nc(SCC(=O)NCC2CCCO2)n1 (centres undefined) | 31.1* | 1.1 | -13.9 | -16.4 | 1.2
NC1=C([N+](=O)[O-])C(c2ccc(F)cc2)C2=C(CCCC2=O)O1 (centres undefined) | 2.0 | · | · | · | ·
CC(C)(C)C(=O)Nc1nnc(-c2ccncc2)o1 | 15.4 | · | · | · | ·
Cc1c(Cl)cccc1NC(=O)CCN1CCCCC1 | 19.6 | 1.2 | -19.4 | -14.5 | 1.1
CCCCCCCNC(=O)COc1ccc2c(c1)C(=O)CC(C)(C)O2 | 15.9 | 0.1 | 87.5* | 95.9* | 0
CCc1nnc(NC(=O)CN2CCN(C3CCCCC3)CC2)s1 | 6.1 | 1.1 | -11.9 | -8.6 | 1.1
O=C(CSc1nc2[nH]ncc2c(=O)[nH]1)N1CCCCC1 | 9.5 | · | · | · | ·
CC(C)NC(=O)/C(=C/c1ccco1)c1ccccc1 | 16.4 | 1.1 | -9.1 | 3.0 | 1
Cc1noc(C)c1COC(=O)CCc1ccc(S(=O)(=O)N2CCCCC2)cc1 | 23.2 | 0.6 | 41.4 | 32.5 | 0.7
CCOC(=O)N1CCC(NC(=O)c2ccc3c(c2)N(Cc2ccccc2)CCS3)CC1 | 3.3 | 0.1 | 85.2* | 91.5* | 0.1
Cc1nn(-c2ccccc2)c2c1C(c1cccs1)C(C#N)=C(N)O2 (centres undefined) | 2.5 | 0.6 | 41.8 | 78.7* | 0.2
Cc1ccc(S(=O)(=O)CC2CSc3nc4ccccc4n32)cc1 (centres undefined) | 4.2 | 0.3 | 67.9* | 53.7* | 0.5
CCc1ccccc1Nc1nc(N)nc(COC(=O)c2cccn2C)n1 | 78.0* | 0.5 | 49.8 | -2.7 | 1
C=CCn1c(SCc2nc(N)nc(N3CCCCC3)n2)nnc1-c1ccco1 | 20.2 | 0.4 | 58.8* | 13.0 | 0.9
CCOc1ccc2nnc(-c3ccc(Br)cc3)n2n1 | 2.0 | · | · | · | ·
CC(C)CNC(=O)COc1ncnc2ccccc12 | 9.7 | 1 | -1.3 | 19.1 | 0.8
c1ccc(N2CCN(c3ccccc3)C2c2ccncc2)cc1 | 23.2 | 0.1 | 86.7* | 89.7* | 0.1
CC(=O)Nc1nc(SCc2ccc(Cl)cc2Cl)n[nH]1 | 12.0 | 0.8 | 19.0 | -0.4 | 1
SMILES | Measles CPE | CYP2C19 activ | CYP2C19 inhib | CYP2C9 inh | CYP2C9 act
CC1(C)Cc2c(C#N)c(NCCN3CCOCC3)nc(-c3ccco3)c2CO1 | 6.3 | 0.8 | 22.7 | 27.7 | 0.7
O=S(=O)(NC1=NCCC1)c1cccc(NC(=S)NCCc2ccccc2)c1 | 4.3 | · | · | · | ·
COC(=O)C1CCN(C(=O)Cc2ccc(Br)cc2)CC1 | 2.2 | 0.1 | 90.2* | 19.4 | 0.8
O=C(CCc1c[nH]c2ccccc12)NC1CC1 | 23.7 | 0.6 | 40.3 | 6.6 | 0.9
Nc1nc2ccccc2n1C(=O)c1ccco1 | 2.3 | · | · | · | ·
COc1cc(-c2noc(-c3ccccc3C(=O)NCc3ccco3)n2)cc(OC)c1OC | 12.2 | 0.9 | 11.3 | 50.2* | 0.5
CCn1ccc(C(=O)NC2=C(C#N)CCC2)n1 | 9.8 | 0.9 | 9.8 | 6.1 | 0.9
Cc1ccc(C(=O)Oc2coc(CSc3nnc(NC(=O)C4CC4)s3)cc2=O)cc1C | 28.3 | · | · | · | ·
CCOCCCNC(=O)c1cc(Sc2ccc(F)cc2)nc2ccccc12 | 13.1 | · | · | · | ·

High-throughput results: PubChem, several laboratories
